TEAD-YAP block = TEAD-YAP interaction inhibition, primary screen, TEAD-YAP interaction inhibitor project, luminescence, HEK-TIYL cells; inhibition, % at 9.12 µM; AID 1259422, 2018; TEAD-Gal4/YAP UAS-luciferase luminescence; actives 1.4% (n = 640,000); in the data active = inhibition above about 32%
GPR151 activ = activators of human GPR151, primary screen, cell-based, PathHunter beta-arrestin, luminescence. G-protein coupled receptor 151 (Homo sapiens), Q8TDV0. PathHunter beta-arrestin GPR151 cells. activation, % at 11.2 µM. actives 1% (n = 650,000); in the data active = activation above about 4.9%
Target sequence (Q8TDV0 whole entry, looked up): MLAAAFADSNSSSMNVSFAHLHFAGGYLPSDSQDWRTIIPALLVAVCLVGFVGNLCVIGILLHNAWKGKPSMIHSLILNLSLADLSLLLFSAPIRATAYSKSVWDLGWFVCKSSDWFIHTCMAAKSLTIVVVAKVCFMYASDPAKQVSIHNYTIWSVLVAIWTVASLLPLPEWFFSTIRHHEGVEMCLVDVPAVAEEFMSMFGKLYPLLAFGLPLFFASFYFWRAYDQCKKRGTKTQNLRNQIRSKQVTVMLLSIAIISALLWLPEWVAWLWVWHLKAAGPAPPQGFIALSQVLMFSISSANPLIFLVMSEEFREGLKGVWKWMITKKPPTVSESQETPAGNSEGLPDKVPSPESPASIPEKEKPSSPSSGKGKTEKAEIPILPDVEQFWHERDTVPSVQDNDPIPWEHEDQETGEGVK
FBW7 act = FBW7 E3 ligase activators, primary screen, biochemical, AlphaScreen, human; F-box/WD repeat-containing protein 7 (Homo sapiens), Q969H0; AlphaScreen FBW7–phospho-cyclin E peptide binding, activator screen; normalized activity (activation), % at 26.1 µM; actives 0.13% (n = 650,000); in the data active = normalized activity above about 1.9%;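 also: purified mutant Fbw7 with reduced substrate affinity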
MITF inh = MITF inhibitors, primary screen, biochemical, AlphaScreen, human. Microphthalmia-associated transcription factor (Homo sapiens), O75030. AlphaScreen MITF homodimerization, bead proximity signal. inhibition, % at 2.6 µM. actives 0.91% (n = 650,000); in the data active = inhibition above about 50%
Numbers stand for hits; – = inactive. This is a sample that favours compounds with a hit; in the whole collection about 3.5% have one here.

SMILES | TEAD-YAP block | GPR151 activ | FBW7 act | MITF inh
CCOC(=O)c1cc2oc(C)cc2n1CC(=O)N(CC)CC | – | – | – | –
OCCNc1nc(-c2ccc(N3CCOCC3)nc2)nc2c1ncn2-c1ccccc1 | 61 | – | – | –
COc1ccc(-c2nc(C(N)=O)c3[nH]c(=O)n(-c4cccc(C)c4)c3n2)cc1 | 58.2 | – | – | –
Cc1ccc2c(c1)N(CC(=O)OC(C(=O)NC1CCCCC1)C(C)C)C(=O)C(C)O2 (centres undefined) | – | – | – | –
c1ccc(-c2nc(NCCN3CCOCC3)c3ncn(-c4ccsc4)c3n2)cc1 | 33 | – | – | –
CC(=O)Nc1cccc(-c2nc(-c3ccccc3)nc3ccccc23)c1 | – | – | 1.9 | –
CCCCCC1=NN(C(=O)C(=O)Nc2ccc(OC)cc2)C(O)(C(F)(F)F)C1 (centres undefined) | – | – | – | –
Cc1[nH]n(-c2ccccc2)c(=O)c1C(=O)c1cccc(F)c1 | 46 | – | – | –
N=c1sc2c(n1CC(=O)c1ccc(Cl)cc1)CCCC2 | 36.6 | – | – | –
Cc1cccc(NC(=O)C(=O)NC2CCCCCC2)c1 | – | – | – | –
COc1nn(C)cc1C(=O)Nc1ccc(C(=O)NCc2ccccn2)cc1 | – | – | – | –
COc1ccc2c(Cn3cnc4cc([N+](=O)[O-])ccc4c3=O)cc(=O)oc2c1 | 64 | – | – | –
Cc1ccc(C)c(N2CCN(C(=O)Cn3c4ccccc4c4nc(=O)cc(C)n43)CC2)c1 | – | – | – | –
O=c1c(Nc2ccc(F)c(Cl)c2)c(-c2ccccc2)c1=O | – | – | – | –
CN1CCN(CCOCCOc2ccc(Br)cc2Cl)CC1 | – | – | – | –
CCn1cccc/c1=N\c1cccc[n+]1CC | 50 | – | – | –
O=C(O)CN1C(=O)/C(=C/c2ccc3ccccc3c2)SC1=S | – | – | – | –
O=C(Cn1cnc2scc(-c3ccc4ccccc4c3)c2c1=O)NCc1ccccc1 | 37 | – | – | –
CSc1ccc(-c2cc(=O)c3cc(O)ccc3o2)cc1 | 44.0 | – | – | –
Cc1ccc(C2=CC(c3ccc(C)cc3)n3ncnc3N2)cc1 (centres undefined) | – | – | – | –
O=C(Nc1ccc(Cl)cc1Cl)/C(=C/c1cccc([N+](=O)[O-])c1)NC(=O)c1cccc(Cl)c1 | – | – | – | –
COc1cccc(CC(=O)n2nc(N)c3cc4ccc(OC)cc4nc32)c1 | – | – | – | –
CCOc1ccc(N/C=C/C(=O)c2ccccc2)c([N+](=O)[O-])c1 | 60 | – | – | –
CCOC(=O)/C(C#N)=N/Nc1ccc2c(c1)OCCO2 | – | – | – | –
CCn1c(-c2ccc(OC)cc2)csc1=Nc1ccc(NC(C)=O)cc1 | 65 | – | – | –
SMILES | TEAD-YAP block | GPR151 activ | FBW7 act | MITF inh
COc1ccc(C)cc1NC(=O)NCc1cc(C)n(C)n1 | 34.6 | – | – | –
Cc1ccc(C(=O)Nc2ccc(-c3nc4ncccc4o3)cc2)cc1 | – | – | – | –
Cc1nc(C)n(-c2ccc(Nc3nccc(N(C)Cc4ccccc4)n3)cc2)n1 | 50.7 | – | – | –
COc1cc(N=C(C)C2=C(O)c3ccccc3C2=O)c(OC)cc1Cl | – | – | – | –
Nc1nccc(-c2ccc3nc(C4COc5ccc(C(=O)NCCc6cccs6)cc5C4)[nH]c3c2)n1 (centres undefined) | – | – | 24 | –
CCOC(=O)c1c(NC(=O)C(C)Sc2nnc(CNC(=O)c3ccc(OC)c(OC)c3)n2-c2cccc(C)c2)sc2c1CCC2 (centres undefined) | – | – | – | –
O=C(Nc1ccc(-c2noc(-c3cccc(Cl)c3)n2)cc1)c1ccco1 | 54 | – | – | –
CCn1c(C)nc2cc(CO)ccc21 | – | – | – | –
CC(=O)N(C)C1=C(N2CCCCC2)C(=O)c2ccccc2C1=O | 91.2 | – | – | –
COc1ccc(C(Nc2cccc(C)n2)c2ccc3ccc(C)nc3c2O)cc1C (centres undefined) | 42 | – | – | –
Cc1ccc(CN2CCCC(C(=O)N3CCCCC3)C2)cc1 (centres undefined) | – | – | – | –
CCOC(=O)c1c2c(n(C)c1CNC(C)C)C(=O)C(=O)c1ccc(Br)cc1-2 | – | – | – | –
CCC(=O)N(/C=C1\Sc2ccccc2C1=O)c1ccccc1OC | 83 | – | – | –
CNC(=O)C1C2C=CC3(O2)C1C(=O)N(Cc1ccccc1)C3C(=O)NC1CCCCC1 (centres undefined) | – | – | – | –
Cc1ncn(-c2ccc(Nc3ncc4cccc(-c5ncco5)c4n3)cc2)n1 | 70 | – | – | –
O=c1c(C=NCCc2ccccn2)c(CSc2ccc(Cl)cc2)[nH]n1-c1nc2ccccc2s1 | – | – | – | 65
CCOC(=O)CC(=O)CSc1nc2cc(C(=O)OC)ccc2c(=O)n1CCc1ccc(S(N)(=O)=O)cc1 | – | – | – | –
COc1ccc(O)c(/C=N/NC(=S)Nc2cccc(C(=O)O)c2)c1 | – | – | – | 104
Cc1ccc(O)c2ncccc12 | – | – | – | –
O=S1(=O)c2cccc3cccc(c23)N1Cc1cccc(Cl)c1 | – | – | 2.1 | –
CC(C)(C)c1ccc(OCCSc2nc3ccccc3n2CC(N)=O)cc1 | 48 | – | – | –
O=C1NC(=O)C2(CCSc3ccc(F)cc32)N1 (centres undefined) | – | – | – | –
Nc1nnc(-c2ccccc2Cn2c(-c3nonc3N)nc3ccccc32)s1 | – | – | – | –
CCOC(=O)CSc1nc2ccsc2c(=O)n1Cc1ccc(C)cc1 | – | – | – | –
N#Cc1c(NC(=O)c2cccc3ccccc23)sc2c1CCCC2 | 43.0 | – | – | –
SMILES | TEAD-YAP block | GPR151 activ | FBW7 act | MITF inh
CCOc1cc(/C=C2\SC(N)=NC2=O)ccc1OC(=O)c1cccs1 | 35 | – | – | –
COCCn1c(C)cc(/C=C2/C(=O)NC(=O)N(Cc3ccco3)C2=O)c1C | – | – | – | –
O=C(NCCOc1ccccc1)C(=O)NCc1ccco1 | 48.3 | – | – | –
Cc1ccc2c(c1)C=C/C(=C\c1cccc[n+]1C)N2C | 83.8 | – | – | –
Cc1ccc(C2=NN(C(=O)c3ccncc3)C(c3ccccc3F)C2)cc1 (centres undefined) | 47.3 | – | – | –
Cc1cc(/C=N/n2cnnc2)c(C)n1-c1ccc(Cl)cc1 | – | – | – | –
CCOc1cc(CN2CCN(Cc3ccc4c(c3)OCO4)CC2)ccc1OC | – | – | – | –
Clc1nc2ncccc2nc1-c1ccccc1 | 40.7 | – | – | –
Nc1ccccc1C(=O)NCCc1ccccc1 | 63 | – | – | –
